Laboratory results reported in article PMC5540273 (PLoS ONE, 2017).

system: CHEK2
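Note: kd values determined as follow-up on hits from a single-replicate KINOMEscan panel screen.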

Q: How did the Kd turn out when CNc1cc(-c2ccc3c(N)n[nH]c3c2)nc(N)n1 [GSK2224810] was run?
A: 2000 nM

Q: With CC(C)c1cc(-c2ccc3c(N)n[nH]c3c2)nc(N)n1 [GSK2250882] as the molecule, how does the Kd read?
A: 320 nM

Q: With COc1ccc(Nc2nccc(NCCNC(=O)Nc3cc(C)ccc3C)n2)cc1 [GSK1379899] as the molecule, how does the Kd read?
A: > 10000 nM

system: CIT

Q: Which Kd does the source give for Fc1ccc(-c2nc[nH]c2-c2ccncc2)cc1 [SB-217360] here?
A: 310 nM

Q: How did the Kd turn out when Cc1cccc2c(-c3ccncn3)c(-c3ccc(F)cc3)nn12 [GW515532] was run?
A: 2500 nM

Q: With COc1cccc(NC(=O)Nc2ccc(C)c(-c3ccc(C(=O)Nc4ccncc4)cc3)c2)c1 [GSK1398474] as the molecule, how does the Kd read?
A: 280 nM

Q: For Cc1ccc(NC(=O)Nc2ccccc2)cc1-c1ccc(C(=O)Nc2ccncc2)cc1 [GSK1398471], which Kd is on record?
A: 540 nM

Q: Fc1ccc(-c2nn3cccc(F)c3c2-c2ccncc2)cc1 [GW475620] was tested. Which Kd did it give?
A: 310 nM

Q: Which Kd does the source give for Cc1ccc(NC(=O)Nc2ccc(Cl)cc2)cc1-c1ccc(C(=O)Nc2ccncc2)cc1 [GSK1398472] here?
A: 430 nM

Q: With CNc1nc(-c2ccc3c(N)n[nH]c3c2)cc(N2C[C@@H](C(=O)Nc3ccccc3)CC[C@H]2C)n1 [GSK2298859] as the molecule, how does the Kd read?
A: 500 nM

Q: With Cc1ccc(NC(=O)Nc2ccccc2F)cc1-c1ccc(C(=O)Nc2ccncc2)cc1 [GSK1398477] as the molecule, how does the Kd read?
A: 570 nM

Q: Which Kd does the source give for Cl.Cl.Cl.N#Cc1ccc(CCNc2nccc(-c3cccc(CN4CCNCC4)c3)n2)cc1 [GSK2137462] here?
A: 8600 nM

Q: For Fc1ccc(-c2nc3n(c2-c2ccncc2)CCS3)cc1 [GI98581], which Kd is on record?
A: 760 nM

Q: For CC[C@@H]1CO[C@H](C(=O)Nc2ccccc2)CN1c1cc(-c2ccc3c(N)n[nH]c3c2)nc(NC)n1 [GSK2376236], which Kd is on record?
A: 200 nM

Q: Which Kd does the source give for Nc1nccc(-c2c(-c3ccc(F)cc3)ncn2C2CCN(Cc3ccccc3)CC2)n1 [SB-219980] here?
A: 130 nM

system: CLK1

Q: With CNc1cc(-c2ccc3c(N)n[nH]c3c2)nc(N)n1 [GSK2224810] as the molecule, how does the Kd read?
A: 330 nM

Q: How did the Kd turn out when Cc1cccc2c(-c3ccncn3)c(-c3ccc(F)cc3)nn12 [GW515532] was run?
A: > 10000 nM

Q: Which Kd does the source give for COc1ccc(CSc2nnc(-c3ccc4ncsc4c3)o2)cc1C(F)(F)F here?
A: 170 nM

Q: With O=C1NC(=O)C(c2ccc(Cl)cc2)=C1Nc1cccc(Cl)c1 [SB-317651] as the molecule, how does the Kd read?
A: 4400 nM

Q: How did the Kd turn out when CNCc1ccc2nc(NC(=O)c3ccc(C(C)(C)C)cc3)cn2c1 was run?
A: 7500 nM

Q: With COc1ccc(CSc2nnc(-c3ccc4nccn4c3)o2)cc1C(F)(F)F as the molecule, how does the Kd read?
A: 70 nM

system: CLK2

Q: Which Kd does the source give for CNc1cc(-c2ccc3c(N)n[nH]c3c2)nc(N)n1 [GSK2224810] here?
A: 410 nM

Q: With Cc1ccc(NC(=O)c2ccc(Cl)cc2)cc1-c1ccc(C(=O)Nc2ccncc2)cc1 [GSK1398467] as the molecule, how does the Kd read?
A: > 10000 nM

Q: For COC(=O)c1cccc(NC(=O)NC2CCN(c3ccnc(Nc4ccc(OC)cc4)n3)C2)c1 (stereo not shown) [GSK1379746], which Kd is on record?
A: > 10000 nM

Q: How did the Kd turn out when COc1ccc(CSc2nnc(-c3ccc4nccn4c3)o2)cc1C(F)(F)F was run?
A: 150 nM

system: CLK3

Q: For CCCCc1nn2ncccc2c1-c1ccnc(NC2CC2)n1 [GW684374], which Kd is on record?
A: > 10000 nM

Q: Cc1cccc2c(-c3ccncn3)c(-c3ccc(F)cc3)nn12 [GW515532] was tested. Which Kd did it give?
A: > 10000 nM

Q: Which Kd does the source give for CC(=O)c1c(C)c2cnc(Nc3ccc(N4CCNCC4)cn3)nc2n(C2CCCC2)c1=O here?
A: > 10000 nM
